In the supplement of paper PMC6555819 one finds PBM binding z-score data, which are given here for 40 sequences.

This test concerns PPARg:RXRa 90nM:30nM, anti-RXR (NR concentration 90 nM, RXRa partner concentration 30 nM). The test can be described thus: PBM binding z-score (relative to random genomic background probes); higher = stronger binding; sequences stand for … in GC…GCGATTGACAGCGTAGAATGAAGG
An outline of the steps: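 For binding z-scores, the reference was random background probes on custom Agilent 4×180K protein-binding microarrays. These arrays were incubated 1 h with ligand-free nuclear receptor dimers in PBS pH 7.4, 2% milk, 0.02% Triton X-100, 1 mM DTT, 0.2 mg/mL BSA and 0.4 mg/ml salmon testes DNA. Fluorescence was scanned after antibody detection of each partner (one per run) and regression-normalized.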
On to CAGAGTAGGTTATGGGGCATTCAGGCAACGGTGA, for which the PBM binding z-score came out at 5.42.
TGAATGAGGTTAAACATCAGGGAACGTGGCGTCG: the PBM binding z-score amounted to 1.93.
For TAGCCTAGGTCATGGGCCCGTATACCACGCGAAC the value was 2.09; for ACTCGGAGGACTAAGGTCAGAGCTACGCCAGTGA, 2.41.
In turn, CAAACTAGGTCAAGAAAGGTCAAAGTCGAATGAC had a PBM binding z-score of 7.85.
For CCGACTAGGGCATAAGGTTACCATAAGCCAGCCC the value was 3.27; for TGTCAAAGTTCAAAGGTAACGTGAGTATCCACAC, 7.73; for GCTTGTAGATCAAGGTTAAGCAAGACTAAGCTAA, 1.6.
As to ACAGACAGGTGATGAAAGTAACTCAGGCTATCAT, the PBM binding z-score is -0.305.
For AACTCTAGGTAAAGATAGTTCAGTGAATGCAAAT the value was 0.245; for CGAACGAGGGCATGAGTTGTTAGCAAATGCCGAT, 0.425.
For TCTTGTACATCAGCAGGTTAAGAAAGCTGGCCAA, the PBM binding z-score came out at 2.33.
As for TCTGCTAGGTAAGTTGGTCAGCTAACGAGCTGCC, the PBM binding z-score turned out to be 0.642.
Sequence ACTATTAGTTGACTTAGGGCAACCCATACGACGC came in with a PBM binding z-score of 0.203.
For GCTCGGAGGACAAGGCCAGAGCTTTGTCCGTAGA, the PBM binding z-score was -1.57.
As to GGAACGAGGGCACAGTTGATAGCATCTGTCGACG, the PBM binding z-score amounted to 3.28.
Regarding TAGCCTAGGTCATTCAGGTGCCAGTATAGAAAGC, the PBM binding z-score worked out at 1.54.
For ATACCAAGGGGATCGTGAGGTCGTTGATACTAAC the value was -0.365; for ATATGTAGGTTATCGGGTCATTCAATTTGCGCAT, 6.15; for TCGAGTAGGTTAGACGGGGCATTCAGCCAACATA, 1.04.
Turning to CAAACTAGGTCTAAGGTCAAAGTCGAGCCAACCA, the PBM binding z-score is 10.2.
Take ATATGTAGGTAAGCTGGGGTCATTCAGACTAGGC: the PBM binding z-score amounted to 3.77.
On to CGGACTAGGTCAAGGACAGTGAATCTCCGCACGC, for which the PBM binding z-score turned out to be 4.61.
Turning to TCGAGTAGGTTAGTGGCATTCAGAATGGCGTCGA, the PBM binding z-score turned out to be 0.858.
Sequence CCAGCTAGGTCATGGTCAGCTAATCTACAGTATG registered a PBM binding z-score of 2.17.
For ACTATAAGTTGAGACGAGGGCAACCGATAGGTTG the value was 0.578; for TCTTGTTGATCAACAGGAGGTTAAGAAAGATCGA, 2.1; for CAAACTAGGTCGCGAAAGGTCAAAGTCGAATGAC, 6.34.
The sequence GGAACGAGGGCAAAGTTGATAGCATCTGTCGACG displayed a PBM binding z-score of 7.47.
For CGTCCAAGGTCAATGTCAGTGAAAGAGACTCGAA, the PBM binding z-score is 2.57.
Sequence ACAATGAGGTTAAGATCAGGGAAACAGAATACAT displayed a PBM binding z-score of 1.24.
ACTTACGGGTCAACGAGGTTATAGAACGCGTATA yielded a PBM binding z-score of 4.21.
The value for TCTAGTTGGTCAAAGGTCACTCACTCGAAATGCG was 12.1; that for TCTCGTTGGTCAAAGGTCACACACTCGAAATGCG was 9.27.
On to TCTGCTGGGTCAGTTGGTCAGCTAACGAGCTGCC, for which the PBM binding z-score is 1.19.
GCGACTGGGGCATCAGCAGGTTCCCATAACTTAA yielded a PBM binding z-score of -0.176.
Turning to CCTAGTGGGCCAAAAAGGTCATTGATGCCGATAA, the PBM binding z-score is 3.24.
In turn, TAGCCTAGGTCATACGGGCCAGTATAGTGTCGGC registered a PBM binding z-score of 1.54.
The value for CCGACTGGGGCATAAAGGTTACCATACCATCCGG was 3.81.
For CCTGCTGGGCCATTCAGAGGTCATTGATCATATG the value was 1.15.
